From PubChem
Only a selection was taken, and hits are over-represented in it overall.
NPR1 antag: antagonists of human natriuretic peptide receptor Npr1 | AID 1347048 | P16066 | HEK293 hNpr1 GloSensor cGMP, ANP-stimulated luminescence | 76,000 compounds, 1.6% hits | Potency, µM (highest dose often 46.3 µM), inactives show at the highest dose activity change, negative = inhibition, usual class: inhibitors; note: potency is the fitted concentration of half-maximal effect; % is set by controls: 0 for no effect and ±100 for the full control effect; nearly all actives have a fitted effect of over 60% in size
Target sequence (P16066 whole entry, looked up): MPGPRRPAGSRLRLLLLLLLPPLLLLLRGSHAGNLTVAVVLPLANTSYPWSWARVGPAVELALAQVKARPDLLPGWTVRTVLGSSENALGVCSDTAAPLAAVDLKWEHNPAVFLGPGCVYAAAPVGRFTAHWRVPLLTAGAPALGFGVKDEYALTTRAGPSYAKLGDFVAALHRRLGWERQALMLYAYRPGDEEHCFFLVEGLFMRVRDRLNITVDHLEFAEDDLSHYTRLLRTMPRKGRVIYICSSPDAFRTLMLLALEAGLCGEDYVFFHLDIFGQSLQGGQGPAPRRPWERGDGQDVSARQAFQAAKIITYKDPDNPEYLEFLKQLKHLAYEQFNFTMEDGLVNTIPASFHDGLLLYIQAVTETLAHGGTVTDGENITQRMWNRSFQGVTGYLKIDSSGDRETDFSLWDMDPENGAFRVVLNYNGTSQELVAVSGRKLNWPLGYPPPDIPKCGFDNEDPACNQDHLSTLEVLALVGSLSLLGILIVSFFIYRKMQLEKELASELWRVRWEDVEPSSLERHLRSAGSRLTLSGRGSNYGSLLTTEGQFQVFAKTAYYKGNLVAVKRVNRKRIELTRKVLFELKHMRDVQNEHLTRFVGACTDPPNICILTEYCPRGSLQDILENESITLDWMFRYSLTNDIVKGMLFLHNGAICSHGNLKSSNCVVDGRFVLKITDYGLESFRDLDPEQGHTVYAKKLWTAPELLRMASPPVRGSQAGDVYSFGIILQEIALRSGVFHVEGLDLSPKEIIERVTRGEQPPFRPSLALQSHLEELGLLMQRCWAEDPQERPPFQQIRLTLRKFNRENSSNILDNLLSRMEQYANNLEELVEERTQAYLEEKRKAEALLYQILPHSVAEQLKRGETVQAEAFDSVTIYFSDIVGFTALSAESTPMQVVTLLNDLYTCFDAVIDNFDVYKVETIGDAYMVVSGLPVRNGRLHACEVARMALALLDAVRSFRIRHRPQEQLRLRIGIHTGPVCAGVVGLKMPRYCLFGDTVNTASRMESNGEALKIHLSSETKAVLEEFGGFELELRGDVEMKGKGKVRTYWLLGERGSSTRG
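HEK293 cells stably expressing human Npr1 and cGMP GloSensor pGS-40F, loaded 2 h with 2% GloSensor reagent, given compound 30 min at room temperature. Luminescence read before and 20 min after 0.1 nM hNppA.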
GPT2 inh: GPT2 alanine aminotransferase inhibition; 100,000 compounds, 0.25% hits; Q8TD30; Recombinant GPT2, coupled pyruvate oxidase/HRP Amplex Red fluorescence; Potency, µM (highest dose often 57.7 µM), inactives show at the highest dose activity change, negative = inhibition, most hits filed as inhibitors; active = well fitted inhibition curve with a large enough effect; inconclusive = small, poorly fitted or top-dose-only effect; note: potency is the fitted concentration of half-maximal effect; % is set by controls: 0 for no effect and ±100 for the full control effect; nearly all actives have a fitted effect of over 60% in size
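Fluorescence read-out: pyruvate from GPT2 turnover coupled to pyruvate oxidase, HRP and Amplex Red (0.2mM ThPP, 0.2U/mL PO and HRP, 50uM Amplex final). Substrates 250uM a-KG, 2mM L-alanine; enzyme 10ng/uL; 30 min RT.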
NPR1 antag cnf: confirmation of human Npr1 natriuretic peptide receptor antagonists; shares compounds with NPR1 antag; HEK293 hNpr1 cGMP GloSensor luminescence, ANP-stimulated; Potency, µM (titrated, usually from 57.6 µM), for the others: at the top dose activity change, negative = inhibition, most hits filed as inhibitors; 1,400 compounds, 76% hits; note: potency is the fitted concentration of half-maximal effect; nearly all actives have a fitted effect of over 70% in size
Npr2 selectivity: antagonizes human Npr2, subtype selectivity check. shares compounds with NPR1 antag. HEK293 hNpr2 GloSensor cGMP luminescence, CNP-stimulated. Potency, µM (titrated, usually from 57.6 µM), without a hit: at the highest dose activity change, negative = inhibition, most hits filed as inhibitors. 1,400 compounds, 67% hits; note: potency is the fitted concentration of half-maximal effect; nearly all actives have a fitted effect of over 70% in size
FLuc counter: inhibits firefly luciferase, false Npr1 antagonist flag; shares compounds with NPR1 antag; purified FLuc enzyme, luminescence, Km substrate; Potency, µM (doses to about 57.6 µM), for the others: at the top dose activity change, negative = inhibition, usual class: inhibitors; 1,400 compounds, 0.7% hits; active = well fitted inhibition curve with a large enough effect; inconclusive = small, poorly fitted or top-dose-only effect; note: potency is the fitted concentration of half-maximal effect; 0% is about no effect
GloSensor cGMP: reduces cGMP signal in GloSensor control cells; 1,400 compounds, 69% hits; HEK293 GloSensor cGMP, SNP-stimulated, luminescence; shares compounds with NPR1 antag; Potency, µM (series often up to 57.6 µM), for inactives: at the highest dose activity change, negative = inhibition, most hits filed as inhibitors; note: potency is the fitted concentration of half-maximal effect; % is set by controls: 0 for no effect and ±100 for the full control effect; nearly all actives have a fitted effect of over 70% in size
GPT2 inh cnf: confirmation of human GPT2 inhibitors; shares compounds with GPT2 inh; GPT2 enzyme, coupled Amplex Red pyruvate fluorescence; Potency, µM, usual class: inhibitors; 95 compounds, 90% hits; AID 1671187; active = well fitted inhibition curve with a large enough effect; inconclusive = small, poorly fitted or top-dose-only effect
Active calls of the source: *; [ ] = remark or other dose. Unless noted, calls come from the whole dose curve.

Screening CCN1C(=O)CN(C(=O)c2ccoc2)CC12CCOCC2 returned NPR1 antag 1% and GPT2 inh inactive.
Screening Cc1ccc(NC(=O)c2cc3n(n2)CC(c2ccc4c(c2)OCO4)OC3)cc1F (stereo not drawn) returned NPR1 antag inconclusive and GPT2 inh inactive.
Screening CCc1nc2c(c(-c3ccc(Cl)cc3)n1)CCN(Cc1ccc(NC(C)=O)cc1)CC2 returned NPR1 antag -11% and GPT2 inh inactive.
For O=C(Nc1ccc(Cl)cc1)c1nc2c(o1)CCN(Cc1ccc(F)cc1F)CC2 the results were NPR1 antag 3.2µM*, GPT2 inh inconclusive, NPR1 antag cnf 7µM*, Npr2 selectivity 8.9µM*, FLuc counter 2%[86.2 µM] and GloSensor cGMP 7.9µM*.
`O=C1NCCCCCCN(Cc2cccc(OC(F)(F)F)c2)[C@H]2CCC[C@@H]12` gave NPR1 antag -8% and GPT2 inh -6%.
`Cc1cc(F)cc(CN2CCc3nc(C(=O)NCc4ccncc4)oc3CC2)c1` gave NPR1 antag inconclusive and GPT2 inh 4%[88.5 µM].
`O=C(O)[C@H]1O[C@H](Oc2cc3oc(-c4ccccc4)cc(=O)c3c(O)c2O)[C@H](O)[C@@H](O)[C@H]1O` gave GPT2 inh 3.4µM* and GPT2 inh cnf 3.1*.
O=C(Nc1ccc(Oc2ccccc2)cc1)O[C@@H]1CO[C@H]2[C@@H]1OC[C@@H]2NC(=S)Nc1ccccc1 was read as NPR1 antag 11µM*, GPT2 inh inactive, NPR1 antag cnf 9.7µM*, Npr2 selectivity 12µM*, FLuc counter -8% and GloSensor cGMP 6.9µM*.
For O=C(Nc1ccccc1)O[C@@H]1CO[C@H]2[C@@H]1OC[C@@H]2NC(=O)c1ccc2c(c1)OCO2 the results were NPR1 antag 32µM*, GPT2 inh inactive, NPR1 antag cnf inconclusive, Npr2 selectivity inconclusive, FLuc counter -11%[86.2 µM] and GloSensor cGMP inconclusive.
Screening COc1ccccc1C(=O)N1CCN(C(=O)c2nnn3c2COC(c2ccc(C)cc2)C3)CC1 (stereo not drawn) returned NPR1 antag inconclusive, GPT2 inh inconclusive, NPR1 antag cnf inconclusive, Npr2 selectivity -28%, FLuc counter 1% and GloSensor cGMP inconclusive.
For O=C(Cc1ccccc1Cl)NC1CCN(c2cc(C(F)(F)F)ncn2)CC1 the results were NPR1 antag 11µM*, GPT2 inh inactive, NPR1 antag cnf 19µM*, Npr2 selectivity 15µM*, FLuc counter -1% and GloSensor cGMP 15µM*.
`O=C(NCC1CN(C(=O)C2CCCCC2)CC12CCOCC2)N1CCCC1` (stereo not drawn) gave GPT2 inh inactive.
`COc1ccccc1CN1CCc2nc(C(=O)Nc3ccc(Cl)cc3)oc2CC1` gave NPR1 antag 13µM*, GPT2 inh inactive, NPR1 antag cnf 14µM*, Npr2 selectivity 18µM*, FLuc counter 0%[86.2 µM] and GloSensor cGMP 13µM*.
For COC(=O)NC1CCN(C(=O)c2ccc(-c3cncnc3)cc2)CC1 the results were GPT2 inh inactive.
For Cc1cc2c(s1)Nc1ccccc1N=C2N1CCN(C)CC1 the results were GPT2 inh inconclusive and GPT2 inh cnf 8.6*.
Screening O=C(Nc1ccccc1)c1cnc2c(c1)N(C(=O)Cc1ccc(O)cc1)CCC2 returned NPR1 antag 28µM*, GPT2 inh 2%[88.5 µM], NPR1 antag cnf 35µM*, Npr2 selectivity 35µM*, FLuc counter -3%[86.2 µM] and GloSensor cGMP 35µM*.
For CCOc1ccccc1C1NC(=O)N(CC(=O)Nc2cccc(OC)c2)C2=C1C(=O)OC2 (stereo not drawn) the results were NPR1 antag -12% and GPT2 inh inactive.
`COc1ccccc1Nc1ccnc(N2CCN(C(=O)C3CC3)CC2)n1` gave GPT2 inh 1%.
`CC(C)NC(=O)c1cccc2c1CCN2C(=O)C1CC1` gave NPR1 antag -2% and GPT2 inh -16%.
Screening CC(C)(C)CC(=O)N[C@H]1C[C@@H](Cc2cc(CN3CCN(c4ccccc4)CC3)on2)C1(C)C returned NPR1 antag 2.8µM*, GPT2 inh inconclusive, NPR1 antag cnf 3.1µM*, Npr2 selectivity 3.4µM*, FLuc counter 4% and GloSensor cGMP 2.4µM*.
Screening Cc1nn2c(c1-c1ccccc1Oc1ccccc1)N(Cc1ccccc1O)CCC2 returned NPR1 antag 7.9µM*, GPT2 inh -24%[88.5 µM], NPR1 antag cnf 3.1µM*, Npr2 selectivity 13µM*, FLuc counter -2%[86.2 µM] and GloSensor cGMP 2.2µM*.
For O=C(C1CC1)N1CCCN(CCc2ccccc2)c2ccccc21 the results were NPR1 antag -15% and GPT2 inh inactive.
`COc1ccc(CN2CC(CNc3ccccc3)C3(C2)CN(c2ccccc2)C3)cc1O` (stereo not drawn) gave NPR1 antag -8%[70.6 µM] and GPT2 inh inconclusive.
For Clc1ccc(CN2CCC3(CC2)CC(c2cccnc2)=NO3)cc1 the results were GPT2 inh -7%, NPR1 antag cnf 27µM*, Npr2 selectivity inconclusive, FLuc counter 4% and GloSensor cGMP 24µM*.
For Cc1ccc(OCC(=O)N2CC(Oc3ccc(-c4nc(-c5ccccc5)no4)cc3)C2)cc1 the results were NPR1 antag 1% and GPT2 inh inactive.
For COc1ccc(NC(=O)C2=NO[C@@H]3CN(c4ccccc4)C[C@H]23)cn1 the results were NPR1 antag 0%[70.6 µM] and GPT2 inh inactive.
COc1ccc(CN2CCNc3cc(-c4ccccc4)ncc3C2)cn1 was read as NPR1 antag -14%[70.6 µM] and GPT2 inh 5%[88.5 µM].
`CSCCNC(=O)C1CCN(c2nccc(Nc3ccccc3Cl)n2)CC1` gave GPT2 inh inactive.
For COc1cccc(CNC(=O)C2CCN(c3cc(C(F)(F)F)ncn3)CC2)c1 the results were NPR1 antag inconclusive, GPT2 inh inactive, NPR1 antag cnf inconclusive, Npr2 selectivity inconclusive, FLuc counter 0% and GloSensor cGMP inconclusive.
`COc1ccc(Cl)cc1C(=O)NC1CCN(c2cc(C(F)(F)F)nc(C)n2)CC1` gave NPR1 antag inconclusive and GPT2 inh -5%.
Screening NC(=O)[C@@H]1C[C@@H](O)[C@H](O)[C@@H]2NC(=S)N(CC3CCCCC3)[C@@H]21 returned NPR1 antag 5%[70.6 µM] and GPT2 inh -7%[88.5 µM].
